Laboratory results published in the supplement of paper PMC9262897, “Low-cost anti-mycobacterial drug discovery using engineered E. coli” (Nature Communications, 2022).
Counter-ions that a name gives are not always drawn. ± gives the standard deviation of the averaged measurements.

Assays:
Experiment in all cases: growth (OD600 after 10 h); higher = more growth (less inhibition)
[1] = system: E. coli TESEC Alr+ wild-type control; conditions: compound 0.1 mM; raw OD600 reference: median of DMSO wells 0.241, cell-free background 0.041
Description: (§1)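 TESEC Mtb Alr E. coli, or the Alr+ wild-type control, in 384-well plates with Prestwick library compounds at 0.1 mM and 1% DMSO, across arabinose induction levels of 1E3 to 1E7 nM. Growth is read as OD600 after 10 h at 37 °C in triplicate biological replicates.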

E. coli TESEC Mtb Alr [2] = conditions: compound 0.1 mM
Description: as §1

E. coli TESEC Mtb Asd = conditions: compound 0.1 mM
Description: (§2)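 TESEC E. coli strains in which the native enzyme is deleted and replaced by arabinose-inducible Mtb Asd, DapB, CysH or TrpD, each grown in its selective medium. Strains were screened against the Prestwick library at 0.1 mM and 1% DMSO in 384-well format at low and high arabinose induction. Growth is read as OD600 after 10 h in triplicate.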

E. coli TESEC Mtb DapB = conditions: compound 0.1 mM
Description: as §2

E. coli TESEC Mtb Alr [3] = conditions: compound 0.1 mM; remark: listed apart in the source
Description: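 TESEC Mtb Alr E. coli (ΔaraC ΔtolC ΔentC Δalr ΔdadX, arabinose-inducible Mtb Alr) or the Alr+ wild-type control strain, grown in defined M9-fructose medium without D-alanine in 96-well plates with Prestwick library compounds at 0.1 mM and 1% DMSO. Low Alr induction is 0.1 µM arabinose and high induction is 10 mM arabinose.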

[4] = arabinose 1000 nM, raw OD600 reference: median of DMSO wells 0.294, cell-free background 0.041
[5] = arabinose 10000 nM, raw OD600 reference: median of DMSO wells 0.264, cell-free background 0.041
[6] = arabinose 100000 nM, raw OD600 reference: median of DMSO wells 0.201, cell-free background 0.041
[7] = arabinose 1000000 nM, raw OD600 reference: median of DMSO wells 0.193, cell-free background 0.041
[8] = arabinose 10000000 nM, raw OD600 reference: median of DMSO wells 0.146, cell-free background 0.041
[9] = arabinose induction (level): High, raw OD600 reference: median of DMSO wells 0.331, cell-free background 0.041
[10] = arabinose induction (level): Low, raw OD600 reference: median of DMSO wells 0.417, cell-free background 0.041
[11] = arabinose induction (level): High, raw OD600 reference: median of DMSO wells […], cell-free background 0.041
[12] = arabinose induction (level): Low, raw OD600 reference: median of DMSO wells 0.227, cell-free background 0.041
[13] = arabinose 100 nM, raw OD600 reference: median of DMSO wells 0.413, cell-free background 0.052
[14] = arabinose 10000000 nM, raw OD600 reference: median of DMSO wells […], cell-free background 0.052

SMILES	growth [1]	growth (E. coli TESEC Mtb Alr [2]; [4])	growth (E. coli TESEC Mtb Alr [2]; [5])	growth (E. coli TESEC Mtb Alr [2]; [6])	growth (E. coli TESEC Mtb Alr [2]; [7])	growth (E. coli TESEC Mtb Alr [2]; [8])	growth (E. coli TESEC Mtb Asd; [9])	growth (E. coli TESEC Mtb Asd; [10])	growth (E. coli TESEC Mtb DapB; [11])	growth (E. coli TESEC Mtb DapB; [12])	growth (E. coli TESEC Mtb Alr [3]; [13])	growth (E. coli TESEC Mtb Alr [3]; [14])
CC(C(=O)O)c1ccc2c(c1)Cc1cccnc1O2 (stereo not drawn) [Pranoprofen]	0.238 ± 0.0049	0.302 ± 0.013	0.271 ± 0.0097	0.192 ± 0.016	0.193 ± 0.0053	0.133 ± 0.0031	0.315 ± 0.03	0.367 ± 0.0097	0.192 ± 0.008	0.198 ± 0.013	0.415 ± 0.0046	0.316 ± 0.012
CCOc1ccccc1OC(c1ccccc1)C1CNCCO1 (stereo not drawn) [Reboxetine mesylate]	0.203 ± 0.0099	0.265 ± 0.023	0.253 ± 0.012	0.2 ± 0.02	0.15 ± 0.0074	0.1507 ± 0.0007	0.249 ± 0.038	0.296 ± 0.061	0.15 ± 0.0036	0.183 ± 0.021	0.402 ± 0.015	0.336 ± 0.022
NNC(=O)c1ccncc1 [Isoniazid]	0.242 ± 0.0073	0.288 ± 0.006	0.275 ± 0.0043	0.239 ± 0.052	0.186 ± 0.007	0.139 ± 0.0028	0.396 ± 0.028	0.429 ± 0.083	0.194 ± 0.0035	0.242 ± 0.052	0.405 ± 0.0067	0.359 ± 0.022
CC(C)(C)NC[C@H](O)c1ccc(O)c(CO)c1 [Levalbuterol hydrochloride]	0.235 ± 0.005	0.305 ± 0.011	0.273 ± 0.0041	0.197 ± 0.0075	0.214 ± 0.023	0.141 ± 0.0037	0.242 ± 0.05	0.32 ± 0.084	0.168 ± 0.033	0.179 ± 0.088	0.4232 ± 0.00093	0.318 ± 0.01
C[C@@](Cc1ccc(O)c(O)c1)(NN)C(=O)O [Carbidopa]	0.225 ± 0.0049	0.292 ± 0.024	0.118 ± 0.0053	0.228 ± 0.048	0.0919 ± 0.00096	0.193 ± 0.0067	0.283 ± 0.11	0.357 ± 0.04	0.159 ± 0.016	0.173 ± 0.018	0.375 ± 0.014	0.257 ± 0.012
Cc1cn([C@H]2C[C@H](N=[N+]=[N-])[C@@H](CO)O2)c(=O)[nH]c1=O [Zidovudine, AZT]	0.0935 ± 0.0041	0.0804 ± 0.011	0.0544 ± 0.0014	0.0839 ± 0.0005	0.0604 ± 0.0022	0.103 ± 0.0045	0.1 ± 0.0079	0.0819 ± 0.012	0.148 ± 0.0088	0.0825 ± 0.0056	0.166 ± 0.012	0.125 ± 0.017
CC12CC3CC(C)(C1)CC(N)(C3)C2 [Memantine Hydrochloride]	0.161 ± 0.005	0.207 ± 0.007	0.237 ± 0.017	0.184 ± 0.0066	0.195 ± 0.019	0.175 ± 0.0048	0.256 ± 0.039	0.155 ± 0.011	0.165 ± 0.011	0.199 ± 0.0086	0.398 ± 0.018	0.392 ± 0.018
COc1ccc(CN2CCN(C(c3ccc(F)cc3)c3ccc(F)cc3)CC2)c(OC)c1OC [Lomerizine hydrochloride]	0.119 ± 0.0034	0.126 ± 0.0034	0.0765 ± 0.0014	0.137 ± 0.0039	0.05757 ± 0.00049	0.0717 ± 0.0016	0.0685 ± 0.0042	0.0562 ± 0.0023	0.0966 ± 0.0085	0.0956 ± 0.013	0.248 ± 0.018	0.0708 ± 0.013
Cc1cccc(C)c1NC(=O)C1CCCCN1C (stereo not drawn) [Mepivacaine hydrochloride]	0.233 ± 0.012	0.2802 ± 0.0024	0.273 ± 0.0048	0.199 ± 0.026	0.225 ± 0.013	0.136 ± 0.0053	0.366 ± 0.042	0.367 ± 0.045	0.203 ± 0.013	0.216 ± 0.024	0.41 ± 0.011	0.365 ± 0.0059
CC(C)[N+](C)(CCOC(=O)C1c2ccccc2Oc2ccccc21)C(C)C [Propantheline bromide]	0.169 ± 0.0072	0.231 ± 0.025	0.269 ± 0.0034	0.155 ± 0.0034	0.153 ± 0.0025	0.132 ± 0.0019	0.233 ± 0.051	0.417 ± 0.047	0.156 ± 0.011	0.17 ± 0.0089	0.406 ± 0.011	0.32773 ± 0.00025
CN(C)CCOC(c1ccccc1)c1ccccc1 [Diphenhydramine hydrochloride]	0.2284 ± 0.002	0.296 ± 0.008	0.238 ± 0.0071	0.187 ± 0.013	0.151 ± 0.0087	0.148 ± 0.0063	0.194 ± 0.016	0.435 ± 0.016	0.195 ± 0.021	0.24 ± 0.051	0.408 ± 0.0097	0.307 ± 0.029
CCC(NC(C)C)C(O)c1ccc(O)c(O)c1 (stereo not drawn) [Isoetharine mesylate salt]	0.196 ± 0.0071	0.303 ± 0.012	0.277 ± 0.005	0.188 ± 0.018	0.18 ± 0.0035	0.155 ± 0.0024	0.309 ± 0.11	0.37 ± 0.062	0.187 ± 0.0097	0.226 ± 0.031	0.401 ± 0.032	0.344 ± 0.019
c1ccc2c(CC3=NCCN3)cccc2c1 [Naphazoline hydrochloride]	0.231 ± 0.0088	0.26 ± 0.032	0.268 ± 0.0057	0.191 ± 0.019	0.189 ± 0.0029	0.147 ± 0.0052	0.238 ± 0.042	0.333 ± 0.048	0.184 ± 0.011	0.21 ± 0.016	0.41 ± 0.0069	0.323 ± 0.018
N=C(N)NS(=O)(=O)c1ccc(N)cc1 [Sulfaguanidine]	0.249 ± 0.013	0.292 ± 0.029	0.26 ± 0.0047	0.227 ± 0.027	0.173 ± 0.0041	0.143 ± 0.0034	0.38 ± 0.028	0.383 ± 0.021	0.203 ± 0.0078	0.249 ± 0.032	0.41 ± 0.016	0.383 ± 0.022
